# From PubChem BioAssay (NCATS)
# Records with an inconclusive call do not appear. Where a call stands in place of a potency, no number is given. Activity calls are given as the source filed them. Unless noted, calls follow the shape of the dose curve; as a rule, active = well fitted curve in the direction sought with a large enough effect; inconclusive = small, poorly fitted or top-dose-only effect, or another doubt; inactive = no such curve, though single readings can be large; an effect the other way counts as inactive or inconclusive.
# How the values were obtained:
# [1] = P-glycoprotein substrates identified in KB-8-5-11 adenocarcinoma cell line, qHTS therapeutic library screen (AID 1346987); also: nearly all actives have a fitted effect of over 65% in size; also: potency is read from the fitted curve at half-maximal effect
# Method in brief: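 Steps: plate 500 KB-8-5-11 cells/well in DMEM + 10% FCS (colchicine removed); pin compounds in dose-response; incubate 72 h, 37 degree C, 5% CO2; add CellTiter-Glo, 5 min; read luminescence.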
# [2] = tested on: Zika virus NS2B-NS3 protease (unlinked complex); test: Primary screen GU Rhodamine qHTS for Zika virus inhibitors: Unlinked NS2B-NS3 protease assay (AID 1347159); also: nearly all actives have a fitted effect of over 60% in size
# Method in brief: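 Noncovalent NS2B hydrophilic domain/NS3 protease complex (25 nM final) in 10 mM Tris-HCl pH 8.0, 0.01% Tween 20, preincubated 15 min with compounds (up to 114 microM), then 1.5 microM Rhodamine110 substrate. Fluorescence change over 15 min fitted to 4-parameter Hill.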
# [3] = tested on: Zika virus NS2B-NS3 protease (linked construct); test: Primary screen NINDS Rhodamine qHTS for Zika virus inhibitors (AID 1347160); also: nearly all actives have a fitted effect of over 55% in size
# Method in brief: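 Purified NS2B-NS3 protease with the NS2B hydrophilic domain joined by a flexible linker (25 nM) in 10 mM Tris-HCl pH 8.0, 0.01% Tween 20, preincubated 15 min at RT with compound; Rhodamine110 peptide substrate 1.5 µM; fluorescence change over 15 min; 4-parameter Hill fit.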
# [4] = target: Cytochrome P450 2D6 (Homo sapiens) (UniProt P10635); test: Cytochrome P450 family 2 subfamily D member 6 (CYP2D6) small molecule antagonists: luciferase biochemical (cell-free) qHTS assay (AID 1645840; active = well fitted curve in the direction sought with a large enough effect in the repeat runs; an effect the other way counts as inactive or inconclusive; also: nearly all actives have a fitted effect of over 55% in size; also: potency is read from the fitted curve at half-maximal effect)
# Method in brief: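 P450-Glo luminescent screen: recombinant CYP2D6 enzyme–proluciferin substrate mix preincubated with compound 10 min at room temperature, then NADPH regeneration added for 1 h at room temperature. Detection reagent added for 20 min; luciferin light read as relative luminescence units.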
# [5] = target: Cytochrome P450 2C9 (Homo sapiens) (UniProt P11712); test: Cytochrome P450 family 2 subfamily C member 9 (CYP2C9) small molecule antagonists: luciferase biochemical (cell-free) qHTS assay (AID 1645842; active = well fitted curve in the direction sought with a large enough effect in the repeat runs; an effect the other way counts as inactive or inconclusive; also: nearly all actives have a fitted effect of over 55% in size; also: potency is read from the fitted curve at half-maximal effect)
# Method in brief: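 Luminescence, after 20 min with luciferin detection reagent, reflected CYP2C9 turnover during a 1 h NADPH-driven reaction at 37C. Enzyme-substrate mix contained 0.4% bovine serum albumin and was preincubated with compound 10 min at room temperature.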
# [6] = target: Glutathione peroxidase 1 (Homo sapiens) (UniProt P07203); test: Primary qHTS Assay for Inhibitors of Recombinant Selenoprotein Glutathione Peroxidase 1 (GPX1) (AID 1845191); also: nearly all actives have a fitted effect of over 65% in size
# Method in brief: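 Recombinant GPX1 (10 nM final) was preincubated with compound for 30 min at room temperature, then reacted with 1 mM GSH, 0.5 mM CHP, 0.5 mM NADPH and 100 nM glutathione reductase; NADPH fluorescence (340/450 nm) was read at 0 and 15 min.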
# HaCat [7] = test: Cytotoxic Profiling of Annotated Libraries Using Quantitative High-Throughput Screening (AID 1296008); settings: Five cell lines viability, CellTiter-Glo ATP luminescence, 48-72 h; max response: stronger effect = lower value; also: nearly all actives have a fitted effect of over 60% in size; also: potency is read from the fitted curve at half-maximal effect
# Method in brief: (§1)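 Compounds were pin-transferred onto cells and incubated 48 or 72 hr at 37 degree Celsius, 95% humidity. CellTiter-Glo was added, plates sat 10 min at room temperature, then ATP-coupled luminescence was imaged as the viability read-out.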
# KB-3-1 = test: as above; settings: Five cell lines viability, CellTiter-Glo ATP luminescence, 48-72 h; max response: stronger effect = lower value
# Method in brief: as §1
# CRL-7250 = normal cell line; test: qHTS assay to identify novel small-molecules to repurpose for Merkel cell carcinoma treatment (AID 1296009); settings: MCC and control cell lines, CellTiter-Glo viability, 72 h; series mostly up to 92 µM; also: nearly all actives have a fitted effect of over 60% in size
# Method in brief: (§2)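 qHTS format: cells treated with library compounds in DMSO across 8 (NPC) or 11 (MIPE) concentrations. Readout after 72 hr at 37 degree celsius was CellTiter-Glo luminescence.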
# HeLa = test: Primary qHTS to identify gynecologic anti-cancer compounds using libraries of approved drugs and bioactive compounds (AID 1345084); settings: Gynecologic cancer cell panel viability, ATPlite luminescence, 48 h; series mostly up to 57.5 µM; also: nearly all actives have a fitted effect of over 55% in size; also: potency is read from the fitted curve at half-maximal effect
# Method in brief: (§3)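 Five-point cytotoxicity, 48 h drug exposure at 37 C, 5% CO2, on cells seeded 16 h beforehand. ATP content read by ATPlite luminescence.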
# SKOV3 = test: as above; settings: Gynecologic cancer cell panel viability, ATPlite luminescence, 48 h; series mostly up to 57.5 µM
# Method in brief: as §3
# [8] = P-glycoprotein substrates identified in KB-3-1 adenocarcinoma cell line, qHTS therapeutic library screen (AID 1346986); also: nearly all actives have a fitted effect of over 60% in size
# Method in brief: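 Resistance attributable to P-gp was assessed by comparing AC50 in KB-8-5-11 with parental KB-3-1 and by tariquidar reversal. Cells were exposed 72 h and viability read by CellTiter-Glo.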
# [9] = Primary qHTS for inhibitors of nuclear receptor binding SET domain protein 2 (NSD2) in an RCH-ACV wild type WT cells (2C) (AID 1645877); also: nearly all actives have a fitted effect of over 70% in size; also: potency is read from the fitted curve at half-maximal effect
# [10] = target: Catechol O-methyltransferase (Homo sapiens) (UniProt P21964); test: Confirmatory Screen for Target Class Profiling of Small Molecule Inhibitors of Methyltransferases (AID 1745852; calls by dose curve); settings: MTase-Glo luminescence, SAH detection, recombinant enzyme; measured here: COMT max response; stronger effect = lower value
# [11] = target: Guanidinoacetate N-methyltransferase (Homo sapiens) (UniProt Q14353); test: as above; settings: activity change, negative = inhibition: at 57.3 µM (top of the series) unless noted
# [12] = target: Nicotinamide N-methyltransferase (Homo sapiens) (UniProt P40261); test: as above; settings: MTase-Glo luminescence, SAH detection, recombinant enzyme; measured here: NNMT max response; stronger effect = lower value
# HACAT [13] = test: qHTS assay to identify novel small-molecules to repurpose for Merkel cell carcinoma treatment (AID 1296009); settings: MCC and control cell lines, CellTiter-Glo viability, 72 h; at 44.8 µM (top of the series) unless noted; also: nearly all actives have a fitted effect of over 60% in size
# Method in brief: as §2
# Chain of Cytochrome P450 2C9 (Homo sapiens) (P11712 whole entry, looked up): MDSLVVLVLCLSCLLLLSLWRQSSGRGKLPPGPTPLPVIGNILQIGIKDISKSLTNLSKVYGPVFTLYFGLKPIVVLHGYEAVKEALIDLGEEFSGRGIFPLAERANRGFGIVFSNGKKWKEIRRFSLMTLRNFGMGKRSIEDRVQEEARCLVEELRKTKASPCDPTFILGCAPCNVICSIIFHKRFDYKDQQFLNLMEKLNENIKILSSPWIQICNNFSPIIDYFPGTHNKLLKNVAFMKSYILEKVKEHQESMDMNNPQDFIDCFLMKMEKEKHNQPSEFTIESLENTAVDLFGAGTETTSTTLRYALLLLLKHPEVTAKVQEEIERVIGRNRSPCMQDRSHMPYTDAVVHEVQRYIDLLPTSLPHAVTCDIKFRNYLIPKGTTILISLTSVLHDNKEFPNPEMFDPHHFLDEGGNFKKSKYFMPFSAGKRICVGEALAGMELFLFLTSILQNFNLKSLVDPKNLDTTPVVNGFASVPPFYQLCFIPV
# Chain of Glutathione peroxidase 1 (Homo sapiens) (P07203 whole entry, looked up): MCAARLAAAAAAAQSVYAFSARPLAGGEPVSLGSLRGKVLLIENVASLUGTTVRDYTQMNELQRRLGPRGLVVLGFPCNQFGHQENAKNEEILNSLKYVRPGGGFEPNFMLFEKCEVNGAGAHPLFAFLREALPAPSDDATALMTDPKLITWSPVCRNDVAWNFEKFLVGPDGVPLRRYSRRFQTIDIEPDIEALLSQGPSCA
# Chain of Cytochrome P450 2D6 (Homo sapiens) (P10635 whole entry, looked up): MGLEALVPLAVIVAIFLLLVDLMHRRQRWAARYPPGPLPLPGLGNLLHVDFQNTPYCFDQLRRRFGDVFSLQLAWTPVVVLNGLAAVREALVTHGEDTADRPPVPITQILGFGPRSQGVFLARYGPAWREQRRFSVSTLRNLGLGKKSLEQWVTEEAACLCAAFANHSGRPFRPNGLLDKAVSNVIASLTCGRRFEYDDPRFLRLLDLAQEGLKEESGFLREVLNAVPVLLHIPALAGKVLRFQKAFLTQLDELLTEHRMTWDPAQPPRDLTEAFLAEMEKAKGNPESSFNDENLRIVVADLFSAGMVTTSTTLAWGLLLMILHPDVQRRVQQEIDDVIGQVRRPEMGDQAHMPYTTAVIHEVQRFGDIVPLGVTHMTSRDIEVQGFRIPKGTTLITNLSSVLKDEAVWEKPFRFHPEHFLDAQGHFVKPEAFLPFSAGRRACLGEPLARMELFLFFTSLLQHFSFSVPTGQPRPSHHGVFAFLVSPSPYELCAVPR
# Chain of Catechol O-methyltransferase (Homo sapiens) (P21964 whole entry, looked up): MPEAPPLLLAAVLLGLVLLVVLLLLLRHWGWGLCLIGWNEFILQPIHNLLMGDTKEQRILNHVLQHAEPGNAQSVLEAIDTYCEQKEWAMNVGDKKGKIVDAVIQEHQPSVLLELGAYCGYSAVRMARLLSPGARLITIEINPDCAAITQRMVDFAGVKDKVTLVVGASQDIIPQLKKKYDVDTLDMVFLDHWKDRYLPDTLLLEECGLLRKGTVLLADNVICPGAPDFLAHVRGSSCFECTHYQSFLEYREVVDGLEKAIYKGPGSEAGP
# Chain of Nicotinamide N-methyltransferase (Homo sapiens) (P40261 whole entry, looked up): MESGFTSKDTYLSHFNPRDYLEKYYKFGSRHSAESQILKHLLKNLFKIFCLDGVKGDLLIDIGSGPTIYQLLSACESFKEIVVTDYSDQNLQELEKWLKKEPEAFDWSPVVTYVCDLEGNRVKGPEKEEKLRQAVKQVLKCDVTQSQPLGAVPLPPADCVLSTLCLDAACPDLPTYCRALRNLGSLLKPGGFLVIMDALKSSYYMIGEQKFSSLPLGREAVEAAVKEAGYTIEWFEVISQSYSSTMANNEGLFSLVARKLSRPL
smiles,measurement,setting,value
CCCCCn1cc(C(=O)Oc2cccc3cccnc23)c2ccccc21,Potency,[1],inactive
same,Potency,[2],inactive
same,Potency,[3],inactive
same,Potency,[4],inactive
same,Potency,[5],3.38 µM (active)
same,Potency,[6],inactive
same,max response,HaCat [7],2.86% (inactive)
same,max response,KB-3-1,-8.4% (inactive)
same,Potency,CRL-7250,inactive
same,Potency,HeLa,inactive
same,Potency,SKOV3,inactive
C[C@]12CC[C@H](O)C[C@@H]1CC[C@@H]1[C@@H]2CC[C@]2(C)C(=O)CC[C@@H]12,Potency,[8],inactive
same,Potency,[1],inactive
same,Potency,[2],inactive
same,Potency,[3],inactive
same,Potency,[9],inactive
same,Potency,[6],inactive
same,outcome,KB-3-1,inactive
same,Potency,HeLa,inactive
same,Potency,SKOV3,inactive
CC1=CC2OC3CC(O)[C@](C)([C@@]2(C)C(O)C1=O)[C@]31CO1 (stereo partly specified),Potency,[1],5.17 µM (active)
same,Potency,[2],inactive
same,Potency,[3],inactive
same,Potency,[9],4.09 µM (active)
same,Potency,[6],inactive
same,Potency,KB-3-1,7.31 µM (active)
Fc1cc(F)c2c(c1)C1C=CCC1C(c1cccnc1)N2 (stereo unspecified),Potency,[1],4.61 µM (active)
same,Potency,[2],inactive
same,Potency,[4],23.9 µM (active)
same,Potency,[5],5.35 µM (active)
same,Potency,[9],16.3 µM (active)
same,activity,[10],-0.484%
same,"activity change, negative = inhibition",[11],0.0443%
same,activity,[12],-6.05%
same,Potency,KB-3-1,4.61 µM (active)
same,Potency,SKOV3,11.2 µM (active)
CCOc1ccc(Oc2ccc(OCc3cc(F)ccc3F)cc2)c(N)c1,Potency,[2],inactive
same,Potency,[3],inactive
same,Potency,[5],10.7 µM (active)
same,Potency,[6],inactive
same,max response,HaCat [7],-5.94% (inactive)
same,max response,KB-3-1,-0.382% (inactive)
same,Potency,CRL-7250,inactive
same,Potency,HeLa,inactive
same,Potency,SKOV3,inactive
CC1=CC(=O)[C@@H](O)[C@@]2(C)C1C[C@H]1OC(=O)[C@H](O)[C@@]3(O)[C@@H](C)[C@@H](O)[C@H](O)C2[C@@]13C (stereo partly specified),Potency,[2],inactive
same,Potency,[3],inactive
same,Potency,[9],1.01 µM (active)
same,Potency,[6],inactive
CN(C(=O)C(c1ccccc1)c1ccccc1)[C@H](CN1CC[C@H](O)C1)c1ccccc1,Potency,[2],inactive
same,Potency,[4],0.122 µM (active)
same,Potency,[5],inactive
same,Potency,[6],inactive
same,outcome,HaCat [7],inactive
same,max response,KB-3-1,-3.45% (inactive)
same,Potency,CRL-7250,inactive
same,outcome,HACAT [13],inactive
same,Potency,HeLa,inactive
same,Potency,SKOV3,inactive
C=C1C(=O)CC2OC2(C)CC2OC(=O)C(=C)C2C(O)C1OC(=O)/C(C)=C\C (stereo unspecified),Potency,[3],inactive
same,Potency,[9],2.01 µM (active)
same,Potency,[6],inactive
same,Potency,SKOV3,inactive
CCN1C[C@]2(COC)CC[C@H](O)[C@@]34C5C[C@@H]6[C@@H](OC)C[C@@](OC(C)=O)(C5[C@@H]6OC(C)=O)[C@H]([C@H](OC)C23)[C@@H]14 (stereo partly specified),Potency,[1],inactive
same,Potency,[2],inactive
same,Potency,[3],inactive
same,Potency,[9],inactive
same,Potency,[6],inactive
same,max response,KB-3-1,-0.111% (inactive)
same,Potency,HeLa,inactive
same,Potency,SKOV3,inactive
CC(=O)O[C@H]1C[C@]2(O)[C@@H]3CC[C@@H]4C[C@@H](O)CC[C@]4(C)[C@H]3CC[C@]2(C)[C@H]1c1ccc(=O)oc1,Potency,[1],0.0517 µM (active)
same,Potency,[9],0.0578 µM (active)
same,Potency,[6],inactive
same,Potency,HeLa,0.316 µM (active)
same,Potency,SKOV3,0.1 µM (active)
